Measured values taken from PubChem BioAssay (NCATS).
Results filed as inconclusive are left out. Unmarked numbers belong to inactive results. The source made the active and inactive calls. The call rests on the fitted dose curve; in most records, active means well fitted curve in the direction sought with a large enough effect; inconclusive means small, poorly fitted or top-dose-only effect, or another doubt; inactive means no such curve, though single readings can be large; an effect the other way counts as inactive or inconclusive.

The compounds below were run against Aldehyde dehydrogenase, mitochondrial (Homo sapiens) (UniProt P05091) (assay: qHTS for Inhibitors of the Aldehyde Dehydrogenase Family (ALDH2) Primary screen (AID 2061308;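 further: plate controls were vehicle for no effect and reference inhibitor for full effect; nearly all actives have a fitted effect of over 55% in size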)). Settings: ALDH2 enzyme inhibition qHTS, 1536-well; series mostly up to 56 µM; activity change, negative = inhibition: at the top concentration.
CC(C)Nc1oc(-c2cccc3ccccc23)nc1C#N was tested, and the “activity change, negative = inhibition” value was 0.14%.
For Cc1cc(C)nc(NC(=S)N2CCN(c3cccc(OC(F)F)c3)CC2)c1, the “activity change, negative = inhibition” value was -16.7%.
For CC1CC(O)/C=C/C(O)/C=C\C(=O)O1 (centres undefined), the “activity change, negative = inhibition” value was -7.12% [at 81.8 µM].
COc1ccccc1CNC(=O)Nc1nnc(-c2ccncc2)s1 was tested, and the “activity change, negative = inhibition” value was 24.9%.
In the case of COc1ccc(S(=O)(=O)N2CCN(S(=O)(=O)c3c(F)cccc3F)CC2)cc1, the Potency is reported as “inactive”.
With COc1ccc(C2Nc3ccccc3C(=O)N2Cc2cccnc2)cc1COc1c(C)cccc1C (centres undefined) the “activity change, negative = inhibition” value was -13.2%.
In the case of Cc1ccc(S(=O)(=O)Nc2ccccc2CNc2nc(-c3ccccc3)cs2)cc1, the “activity change, negative = inhibition” value is reported as -4.16%.
With COc1cc(F)c(S(=O)(=O)N2CCN(S(=O)(=O)c3ccc4c(c3)OCCO4)CC2)c(F)c1 the “activity change, negative = inhibition” value was 4.58%.
For N#Cc1ccc(-c2csc(N3CCC(C(N)=O)CC3)n2)cc1, the “activity change, negative = inhibition” value was 18.8%.
For O=C(Cn1cc(CNC(=O)C2CCCCC2)nn1)Nc1cc(C(F)(F)F)ccc1Cl, the “activity change, negative = inhibition” value was 6.75%.
With Cc1ccccc1N(C)C1=N[S+](=O)([O-])c2ccccc21 the “activity change, negative = inhibition” value was -1.1%.
For Cc1cc(NS(=O)(=O)c2ccc(NC(=O)Cc3ccc(C)c(F)c3)cc2)no1, the “activity change, negative = inhibition” value was 8.12%.
CN1CCCC1CCNc1ncnc2ccc(-c3ccc4c(c3)OCO4)cc12 (centres undefined) was tested, and the “activity change, negative = inhibition” value was 10.7%.
With C(=Nc1cccnc1)c1cccs1 the “activity change, negative = inhibition” value was 9.78%.
With Cc1nc(N2CCOCC2)c2nc(-c3ccccc3)n(CC3CCN(C)CC3)c2n1 the “activity change, negative = inhibition” value was -4.92%.
In the case of O=C1CCc2cc(S(=O)(=O)NCc3ccccc3)ccc2N1, the “activity change, negative = inhibition” value is reported as 15.8%.
O=S(=O)(c1ccc2c(c1)OCCO2)C1CCC(S(=O)(=O)c2c(F)cccc2F)CC1 (centres undefined) was tested, and the Potency was “inactive”.
For Cn1nnnc1Sc1ncnc2scc(-c3ccc(Cl)cc3)c12, the “activity change, negative = inhibition” value was -3.59%.
For Cc1cccc(-c2nnc(C)n2CCCn2ccnc2)c1N, the “activity change, negative = inhibition” value was 4.3%.
CC(=O)O[C@H]1C(=O)[C@@]2(C)[C@H]([C@H](OC(=O)c3ccccc3)[C@]3(O)C[C@H](OC(=O)[C@H](O)[C@@H](NC(=O)c4ccccc4)c4ccccc4)C(C)=C1C3(C)C)[C@]1(OC(C)=O)CO[C@@H]1C[C@@H]2O was tested, and the “activity change, negative = inhibition” value was -0.734% [at 16.9 µM].
O=C(O)c1ccc(CSc2nnc(-c3cccc([S+](=O)([O-])NC4CCCC4)c3)n2-c2ccccc2)cc1 was tested, and the “activity change, negative = inhibition” value was -2.63%.
In the case of CC(C)CN1CC2=C(C1=O)C(c1ccccc1Cl)N=C(Nc1nc3ccccc3o1)N2 (centres undefined), the “activity change, negative = inhibition” value is reported as -23.2%.
In the case of Cc1cc2c(s1)c1cnn(Cc3cc(F)c(F)c(F)c3F)c(=O)c1n2C, the “activity change, negative = inhibition” value is reported as 5.38%.
Cc1ccc(NC(=O)CSc2nnc(-c3cccc([S+](=O)([O-])N4CCCC4)c3)n2-c2c(C)cccc2C)cc1 was tested, and the “activity change, negative = inhibition” value was -1.02%.

The compounds below were run against Retinaldehyde dehydrogenase 3 (Homo sapiens) (UniProt P47895) (assay: qHTS for Inhibitors of the Aldehyde Dehydrogenase Family (ALDH1A3) Primary screen (AID 2061315;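 further: plate controls were DMSO vehicle for no effect and reference inhibitor for full effect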)). Settings: ALDH inhibition qHTS; series mostly up to 56 µM; activity change, negative = inhibition: at the top concentration.
For CCCn1c(C)nc2c(N(C)CCN(C)C)nc(C)nc21, the “activity change, negative = inhibition” value was 4.23%.
For O=C(CNC(=O)c1ccccc1)OC(CCc1ccccc1)C(=O)Nc1cc(C(F)(F)F)ccc1Cl (centres undefined), the “activity change, negative = inhibition” value was 8.41%.
For COc1cc(O)c(C(CC(=O)N2CCC(C)CC2)c2ccc3c(c2)OCO3)c(OC)c1 (centres undefined), the “activity change, negative = inhibition” value was 11.5%.
With O=[S+]([O-])(Nc1ccccc1F)c1cccc(NC/C=C/c2ccccc2)c1 the “activity change, negative = inhibition” value was 2.09%.
For COc1ccc(OC)c(NC(=O)C(OC(=O)CNC(=O)c2ccccc2)c2ccccc2)c1 (centres undefined), the “activity change, negative = inhibition” value was -23.1%.
COc1cccc(C2c3c(ncn(-c4ccc(NC(C)=O)cc4)c3=N)Oc3ccc4ccccc4c32)c1 (centres undefined) was tested, and the “activity change, negative = inhibition” value was 10.5%.
For COc1cccc(CNc2ccc(S(=O)(=O)Nc3cccnc3)cc2)c1O, the “activity change, negative = inhibition” value was -14.8%.
For O=C(O)c1ccc(S(=O)(=O)N[C@H](Cc2ccc([N+](=O)[O-])cc2)C(=O)O)cc1, the “activity change, negative = inhibition” value was 0.566%.
With Nc1ccc(NC(=O)Nc2nnc(-c3ccncc3)s2)cc1C(F)(F)F the “activity change, negative = inhibition” value was 11.2%.
O=C(/C=C/c1ccccc1)Nc1cccc(S(=O)(=O)Nc2ccccc2F)c1 was tested, and the Potency was “inactive”.
In the case of CC(=O)Nc1ccc(Cl)cc1C(=O)c1ccc[nH]1, the “activity change, negative = inhibition” value is reported as -5.45%.
Cc1ccccc1S(=O)(=O)Nc1cnccc1C(=O)Nc1nc(-c2ccccc2)cs1 was tested, and the “activity change, negative = inhibition” value was 13.4%.
For COc1ccc(NS(=O)(=O)c2ccc(C)cc2)cc1C(=O)Nc1nc(-c2ccccc2)cs1, the “activity change, negative = inhibition” value was -6.47%.
For Cc1cc2c(s1)c1cnn(Cc3ccc(C(C)(C)C)cc3)c(=O)c1n2C, the “activity change, negative = inhibition” value was 15.9%.
In the case of Cn1nnnc1Sc1ncnc2scc(-c3cccs3)c12, the “activity change, negative = inhibition” value is reported as 3.18%.
For NCCCC[C@H](N)C(=O)Nc1ccc(Cl)cc1C(=O)c1ccc[nH]1, the “activity change, negative = inhibition” value was 9%.
With CC(C)Nc1oc(-c2cccc3ccccc23)nc1C#N the “activity change, negative = inhibition” value was -10.6%.
Cc1cc(C)nc(NC(=S)N2CCN(c3cccc(OC(F)F)c3)CC2)c1 was tested, and the “activity change, negative = inhibition” value was 18.9%.
With CC1CC(O)/C=C/C(O)/C=C\C(=O)O1 (centres undefined) the “activity change, negative = inhibition” value was -9.09% [at 81.8 µM].
With COc1ccccc1CNC(=O)Nc1nnc(-c2ccncc2)s1 the “activity change, negative = inhibition” value was 2.46%.
With COc1ccc(S(=O)(=O)N2CCN(S(=O)(=O)c3c(F)cccc3F)CC2)cc1 the Potency was “inactive”.
In the case of COc1ccc(C2Nc3ccccc3C(=O)N2Cc2cccnc2)cc1COc1c(C)cccc1C (centres undefined), the “activity change, negative = inhibition” value is reported as 5.22%.
For Cc1ccc(S(=O)(=O)Nc2ccccc2CNc2nc(-c3ccccc3)cs2)cc1, the “activity change, negative = inhibition” value was 5.26%.
COc1cc(F)c(S(=O)(=O)N2CCN(S(=O)(=O)c3ccc4c(c3)OCCO4)CC2)c(F)c1 was tested, and the “activity change, negative = inhibition” value was 19.2%.
With N#Cc1ccc(-c2csc(N3CCC(C(N)=O)CC3)n2)cc1 the “activity change, negative = inhibition” value was 3.95%.
In the case of O=C(Cn1cc(CNC(=O)C2CCCCC2)nn1)Nc1cc(C(F)(F)F)ccc1Cl, the “activity change, negative = inhibition” value is reported as 0.711%.
For Cc1ccccc1N(C)C1=N[S+](=O)([O-])c2ccccc21, the “activity change, negative = inhibition” value was -2.41%.
For Cc1cc(NS(=O)(=O)c2ccc(NC(=O)Cc3ccc(C)c(F)c3)cc2)no1, the “activity change, negative = inhibition” value was 11%.
CN1CCCC1CCNc1ncnc2ccc(-c3ccc4c(c3)OCO4)cc12 (centres undefined) was tested, and the “activity change, negative = inhibition” value was -16.5%.
For C(=Nc1cccnc1)c1cccs1, the “activity change, negative = inhibition” value was 4.45%.
With Cc1nc(N2CCOCC2)c2nc(-c3ccccc3)n(CC3CCN(C)CC3)c2n1 the “activity change, negative = inhibition” value was 9.06%.
For O=C1CCc2cc(S(=O)(=O)NCc3ccccc3)ccc2N1, the “activity change, negative = inhibition” value was -1.4%.
With O=S(=O)(c1ccc2c(c1)OCCO2)C1CCC(S(=O)(=O)c2c(F)cccc2F)CC1 (centres undefined) the Potency was “inactive”.
For Cn1nnnc1Sc1ncnc2scc(-c3ccc(Cl)cc3)c12, the “activity change, negative = inhibition” value was -4.13%.
Cc1cccc(-c2nnc(C)n2CCCn2ccnc2)c1N was tested, and the “activity change, negative = inhibition” value was -5.59%.
With CC(=O)O[C@H]1C(=O)[C@@]2(C)[C@H]([C@H](OC(=O)c3ccccc3)[C@]3(O)C[C@H](OC(=O)[C@H](O)[C@@H](NC(=O)c4ccccc4)c4ccccc4)C(C)=C1C3(C)C)[C@]1(OC(C)=O)CO[C@@H]1C[C@@H]2O the “activity change, negative = inhibition” value was 14.8% [at 16.9 µM].
With O=C(O)c1ccc(CSc2nnc(-c3cccc([S+](=O)([O-])NC4CCCC4)c3)n2-c2ccccc2)cc1 the “activity change, negative = inhibition” value was 4.52%.
For CC(C)CN1CC2=C(C1=O)C(c1ccccc1Cl)N=C(Nc1nc3ccccc3o1)N2 (centres undefined), the “activity change, negative = inhibition” value was 24.8%.
Cc1cc2c(s1)c1cnn(Cc3cc(F)c(F)c(F)c3F)c(=O)c1n2C was tested, and the “activity change, negative = inhibition” value was -9.39%.
In the case of Cc1ccc(NC(=O)CSc2nnc(-c3cccc([S+](=O)([O-])N4CCCC4)c3)n2-c2c(C)cccc2C)cc1, the “activity change, negative = inhibition” value is reported as 15.4%.
